# Measured values reported in the supplement of paper PMC13380429.
# Assays:
# [1] = system: Vero E6 infected with SARS-CoV-2; assay: morphology score (similarity to uninfected cells); higher = more like uninfected cells; settings: 24 h
# [2] = system: Vero E6 infected with SARS-CoV-2; assay: SARS-CoV-2 infection rate relative to infected DMSO; higher = more infection, active = 60 or less; settings: 24 h
structure (smiles),measurement,setting,value
CC(CN(C)C)C(C)(O)Cc1ccc(Cl)cc1 (stereo not given) [clobutinol] (10 µM),morphology score,[1],0.00198
same,SARS-CoV-2 infection rate,[2],109% (inactive)
CN1CCCC(CN2c3ccccc3Sc3ccccc32)C1 (stereo not given) [mepazine] (10 µM),morphology score,[1],0.538
same,SARS-CoV-2 infection rate,[2],60.5% (inactive)
CCCn1c(=O)c2nc(C34CC5CC(CC3C5)C4)[nH]c2n(CCC)c1=O (10 µM),morphology score,[1],0.134
same,SARS-CoV-2 infection rate,[2],94% (inactive)
O=C(Nc1ccc(S(=O)(=O)Nc2ccccc2Cl)c(Cl)c1)c1ccccn1 (10 µM),morphology score,[1],-0.132
same,SARS-CoV-2 infection rate,[2],114% (inactive)
CCCNCCc1ccc(NS(=O)(=O)c2ccc(OC(F)(F)F)cc2)cc1 (10 µM),morphology score,[1],-0.19
same,SARS-CoV-2 infection rate,[2],110% (inactive)
COc1ncc(-c2ccc3c(Nc4cc(Oc5cc(F)cc(F)c5)cc(C(=O)O)c4)c(S(=O)(=O)NC4CC4)cnc3c2)c(OC)n1 (10 µM),morphology score,[1],-0.00104
same,SARS-CoV-2 infection rate,[2],109% (inactive)
C[C@H](CSC(=O)c1ccccc1)C(=O)N1C[C@@H](Sc2ccccc2)C[C@H]1C(=O)O [zofenopril-calcium] (10 µM),morphology score,[1],0.0896
same,SARS-CoV-2 infection rate,[2],104% (inactive)
CN(C)C(=N)NC(=N)N [metformin] (10 µM),morphology score,[1],-0.00931
same,SARS-CoV-2 infection rate,[2],108% (inactive)
CN1C(=O)CC[C@H]1c1cccnc1 [cotinine] (10 µM),morphology score,[1],0.0591
same,SARS-CoV-2 infection rate,[2],108% (inactive)
CCCCCN(CCCOC)C(=O)[C@@H](CCC(=O)O)NC(=O)c1ccc(Cl)c(Cl)c1 [dexloxiglumide] (10 µM),morphology score,[1],0.0908
same,SARS-CoV-2 infection rate,[2],107% (inactive)
CN1C(=O)OC(C)(C)C1=O [trimethadione] (10 µM),morphology score,[1],0.1
same,SARS-CoV-2 infection rate,[2],106% (inactive)
O=C(c1c2ccccc2cc2ccccc12)N1CCC(N2CCC[C@@H](C(=O)N3CCOCC3)C2)CC1 (10 µM),morphology score,[1],0.0309
same,SARS-CoV-2 infection rate,[2],93.5% (inactive)
CCN(CC)CCOC(=O)C(c1ccccc1)C1CCCCC1 (stereo not given) [drofenine] (10 µM),morphology score,[1],0.275
same,SARS-CoV-2 infection rate,[2],99.5% (inactive)
CNC(C)(C)Cc1ccccc1 [mephentermine] (10 µM),morphology score,[1],-0.196
same,SARS-CoV-2 infection rate,[2],117% (inactive)
COc1cc2c(NC3CCN(C(C)C)CC3)nc(N3CCC(F)(F)CC3)nc2cc1OCCCN1CCCC1 (10 µM),morphology score,[1],0.243
same,SARS-CoV-2 infection rate,[2],25.5% (active)
CCCCCCCCCCCCCCCCNc1ccc(C(=O)O)cc1 [cetaben] (10 µM),morphology score,[1],0.21
same,SARS-CoV-2 infection rate,[2],91.5% (inactive)
Cc1cn([C@H]2C[C@H](N=[N+]=[N-])[C@@H](CO)O2)c(=O)[nH]c1=O [zidovudine] (10 µM),morphology score,[1],-0.144
same,SARS-CoV-2 infection rate,[2],108% (inactive)
CCS(=O)(=O)N1CCN(c2ccc(Nc3ncc(C(N)=O)c(NC4CC4)n3)cc2)CC1 (10 µM),morphology score,[1],0.439
same,SARS-CoV-2 infection rate,[2],123% (inactive)
CCC1(C)CC(=O)NC(=O)C1 [bemegride] (10 µM),morphology score,[1],0.0851
same,SARS-CoV-2 infection rate,[2],95.5% (inactive)
COC(=O)Nc1nc2cc(C(=O)c3cccs3)ccc2[nH]1 [nocodazole] (0.833333 µM),morphology score,[1],0.025
same,SARS-CoV-2 infection rate,[2],104% (inactive)
O=C(N[C@@H](Cc1c[nH]c2ccccc12)C(=O)O)c1ccc(Cl)cc1 [benzotript] (10 µM),morphology score,[1],-0.049
same,SARS-CoV-2 infection rate,[2],104% (inactive)
Cc1noc2c1-c1ccccc1C(c1ccc(Cl)cc1)=N[C@H]2CC(N)=O (10 µM),morphology score,[1],-0.0562
same,SARS-CoV-2 infection rate,[2],108% (inactive)
C[C@H]1CO[C@@H]2Cn3cc(C(=O)NCc4ccc(F)cc4F)c(=O)c(O)c3C(=O)N12 (10 µM),morphology score,[1],-0.00851
same,SARS-CoV-2 infection rate,[2],108% (inactive)
CCc1cc(-c2[nH]nc(C)c2-c2ccc3c(c2)OCCO3)c(O)cc1O (0.833333 µM),morphology score,[1],0.075
same,SARS-CoV-2 infection rate,[2],114% (inactive)
CCC(=O)OCC(=O)[C@@]1(OC(=O)CC)[C@H](C)C[C@H]2[C@H]3[C@H]([C@@H](O)C[C@@]21C)[C@@]1(C)C=CC(=O)C=C1C[C@H]3Cl [alclometasone-dipropionate] (10 µM),morphology score,[1],0.139
same,SARS-CoV-2 infection rate,[2],98% (inactive)
[O-][S+](c1ccccc1)c1ccc2nnnn2n1 (stereo not given) (0.833333 µM),morphology score,[1],0.19
same,SARS-CoV-2 infection rate,[2],85.5% (inactive)
Nc1nc(=O)n([C@@H]2O[C@H](CO)[C@@H](O)[C@@H]2F)cc1I [fiacitabine] (10 µM),morphology score,[1],-0.0647
same,SARS-CoV-2 infection rate,[2],111% (inactive)
COc1cc2ncn(-c3cc(OCc4ccccc4C(F)(F)F)c(C(N)=O)s3)c2cc1OC (10 µM),morphology score,[1],-0.0651
same,SARS-CoV-2 infection rate,[2],106% (inactive)
COc1cc(CNC(=O)CCCC/C=C/C(C)C)ccc1O [capsaicin] (10 µM),morphology score,[1],0.0697
same,SARS-CoV-2 infection rate,[2],107% (inactive)
Cc1noc(C)c1-c1ccc(-c2cc(C(N)=O)c(NC(N)=O)s2)c(O[C@H]2CCNC2)c1 (10 µM),morphology score,[1],0.0267
same,SARS-CoV-2 infection rate,[2],104% (inactive)
